According to PubChem BioAssay AID720540 (National Center for Advancing Translational Sciences (NCATS), 2013):
About 460 (35%) of roughly 1,300 compounds were called active. About 39% were inconclusive and are not listed. Calls come from the whole dose curve; as a rule, active = well fitted inhibition curve with a large enough effect; inconclusive = small, poorly fitted or top-dose-only effect; inactive = flat fitted curve, though single readings scatter. This is one part of the list. Some structures have more than one record in an assay (separate samples or runs), and their calls can disagree.

Each molecule was assayed against Protein phosphatase EYA2 (Homo sapiens) (UniProt O00167) (assay: qHTS for Inhibitors of the Phosphatase Activity of Eya2: Confirmatory Assay for Cherry-picked Compounds). Details: purified EYA2 phosphatase activity, qHTS confirmation; series mostly up to 46.1 µM.
Protein phosphatase EYA2 (Homo sapiens), sequence (O00167 whole entry, looked up, the tested form may be a part): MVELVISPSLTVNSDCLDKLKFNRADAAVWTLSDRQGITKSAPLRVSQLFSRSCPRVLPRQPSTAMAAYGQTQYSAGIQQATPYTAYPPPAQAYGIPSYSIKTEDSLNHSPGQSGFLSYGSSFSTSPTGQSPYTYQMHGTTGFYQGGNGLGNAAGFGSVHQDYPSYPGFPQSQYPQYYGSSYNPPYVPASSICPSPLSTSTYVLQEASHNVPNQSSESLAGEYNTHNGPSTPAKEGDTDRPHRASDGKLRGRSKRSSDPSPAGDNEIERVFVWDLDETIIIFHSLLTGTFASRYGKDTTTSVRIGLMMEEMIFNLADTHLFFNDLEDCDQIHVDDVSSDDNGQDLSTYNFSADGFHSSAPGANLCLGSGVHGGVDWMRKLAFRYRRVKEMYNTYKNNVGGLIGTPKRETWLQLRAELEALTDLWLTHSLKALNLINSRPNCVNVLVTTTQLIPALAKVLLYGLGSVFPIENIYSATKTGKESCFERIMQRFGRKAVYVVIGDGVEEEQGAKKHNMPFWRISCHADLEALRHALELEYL
Source text: The Eya protein family is an essential co-activator of the Six1 transcription factor. Six1 is a developmental gene that is abnormally re-expressed in a large percentage of breast cancers. This over-expression plays a causal role in the initiation and metastatic development of breast cancers. The Eya family of protein is also found to contain a unique HAD phosphatase domain with protein tyrosine phosphatase activity which can potentially play a role in Six1-mediated breast tumorigenesis. Recently, Eya2 is found to dephosphorylate the histone variant H2AX and direct cells towards DNA repair instead of apoptosis in the event of DNA damage.
A 1536 well format, fluorescence based qHTS assay was developed and used to target the phosphatase activity of Eya2 (AID 488837). Inhibitors found against Eya2 could serve as potential therapeutic tools to inhibit Six1-mediated breast tumorigenesis and to increase the efficiency of radiation and certain chemo therapy. This assay assessed the activity of the primary screen cherry-picked compounds against Eya2. Inhibition is the desired outcome for this assay.
NIH Chemical Genomics Center [NCGC]
NIH Molecular Libraries Probe Centers Network [MLPCN]
Assay Submitter (PI): Rui Zhao, University of Colorado Denver
Eya2 enzyme and 3-O-methyl-fluorescein phosphate (OMFP) substrate working solutions were reconstituted in the buffer reagent consist of 50 mM HEPES pH 7.5, 50 mM NaCl, […], 0.05% BSA and 1 mM DTT. One and a half microliter of 0.2 uM Eya2 working solution was dispensed in a 1536 well Greiner plate (black, medium bind). Twenty-three nanoliter of test compounds and control compound EGTA was transferred to the assay plate using the Kalypsys robotic system equipped with a 1536 pin head. The plate was incubated at room temperature for 10 minutes. One and a half microliter of the 50 uM the OMFP substrate was then dispensed to the assay plate and incubated at room temperature for additional 10 min. The fluorescence signal was read using the PerkinElmer ViewLux plate reader using a 485 nm excitation and 525 nm emission filters. The data was normalized to the positive control for maximum inhibition and DMSO treated wells as negative control.
Note: nearly all actives have a fitted effect of over 65% in size.
Potency is the fitted concentration of half-maximal effect.

Q: Which Potency does the source give for `CNc1ccc2nc3ccccc3[n+](C)c2c1` here?
A: 16.9 µM (active)

Q: For `Cc1c(N=Nc2c(O)[nH]c(=O)[nH]c2=O)c(=O)n(-c2ccccc2)n1C`, which Potency is on record?
A: 2.13 µM (active)

Q: How did the Potency turn out when `NC(Cc1cc(O)c(O)cc1O)C(=O)O` (stereo not given) was run?
A: 2.39 µM (active)

Q: Which Potency does the source give for `O=C(O)CCCOc1ccc(Cl)cc1Cl` here?
A: inactive

Q: Which Potency does the source give for `Cc1nc2ccccc2c(=O)n1-c1ccc(Cl)cc1[N+](=O)[O-]` here?
A: inactive

Q: With `COC(=O)C1=C(c2ccc(F)cc2OCc2ccccc2)C[C@@H]2CC[C@H]1N2C(=O)NCc1ccc(N(C)C)cc1` as the molecule, how does the Potency read?
A: 8.49 µM (active)

Q: How did the Potency turn out when `C[C@H]1CCC[C@H](O)CCCCCc2cc(O)cc(O)c2C(=O)O1` was run?
A: inactive

Q: How did the Potency turn out when `O=C(Cc1ccccc1)c1ccccn1` was run?
A: 10.7 µM (active)

Q: With `C=C1C(=O)O[C@@H]2C[C@@H](C)[C@@H]3C=CC(=O)[C@@]3(C)[C@@H](OC(=O)CC(=O)O[C@H]3[C@@H]4C(=C)C(=O)O[C@@H]4C[C@@H](C)[C@@H]4C=CC(=O)[C@]43C)[C@H]12` as the molecule, how does the Potency read?
A: 10.7 µM (active)

Q: Which Potency does the source give for `COC1C(O)C(C)OC(OC2C(Oc3cccc4c(O)c5c(=O)oc6ccc(C)c7c(=O)oc(c34)c5c67)OC(C)C(O)C2O)C1O` (stereo not given) here?
A: inactive

Q: With `CN(C)c1ccc(N=Nc2ccccc2)cc1` as the molecule, how does the Potency read?
A: 5.36 µM (active)

Q: For `CCOC(=O)CCCc1cc[c]([Sb](=[O])([OH])[OH])cc1`, which Potency is on record?
A: 2.13 µM (active)

Q: For `Cc1ccc(N2C(=O)NC(=O)/C(=C/c3ccc(OC(=O)c4cccs4)cc3)C2=O)cc1`, which Potency is on record?
A: 12 µM (active)

Q: With `COc1ccccc1N1CCN(CCc2c[nH]c3cc4c(cc23)OCO4)CC1` as the molecule, how does the Potency read?
A: 19 µM (active)

Q: Which Potency does the source give for `CN(C)c1ccc(C=C2C=CC=C2)cc1` here?
A: 19 µM (active) and inactive

Q: For `CC(N)[C@H](O)c1ccc(O)c(O)c1` (stereo not given in full), which Potency is on record?
A: inactive

Q: With `COc1ccc(-c2cc(=NCCC(=O)O)c3cc(C)ccc3o2)cc1` as the molecule, how does the Potency read?
A: 16.9 µM (active)

Q: `CN(C)S(=O)(=O)c1ccc(C(=O)NNc2nc(-c3ccccc3)c3cc(Br)ccc3n2)cc1` was tested. Which Potency did it give?
A: 8.49 µM (active)

Q: For `COC(=O)C1=C(c2cccc(OCc3ccccc3)c2)C[C@@H]2CC[C@H]1N2C(=O)NCCCc1ccccc1`, which Potency is on record?
A: inactive

Q: With `O=C1NC(=S)N(c2ccccc2)C(=O)/C1=C/c1ccco1` as the molecule, how does the Potency read?
A: 6.75 µM (active)

Q: With `N[C@@H](Cc1cc(I)c(O)c(I)c1)C(=O)O` as the molecule, how does the Potency read?
A: 9.53 µM (active)

Q: `O=C(O)c1cc[c]([Sb](=[O])([OH])[OH])cc1[N+](=O)[O-]` was tested. Which Potency did it give?
A: 2.69 µM (active)

Q: How did the Potency turn out when `CCOC(=O)c1cc2c(cn1)[C@@H](CCO)NC2` was run?
A: inactive

Q: With `O=C1NC(=O)N(c2ccc(Cl)cc2)C(=O)/C1=C\c1ccc(Sc2nc3ccccc3[nH]2)o1` as the molecule, how does the Potency read?
A: 13.5 µM (active)

Q: With `O=[N+]([O-])c1cc(C(F)(F)F)c(Cl)c([N+](=O)[O-])c1Nc1ncc(C(F)(F)F)cc1Cl` as the molecule, how does the Potency read?
A: 21.3 µM (active)
